Bioassay records: PubChem, Broad Institute
NSD2 inh = NSD2 (human) methyltransferase inhibition; O96028; NSD2 peptide methylation, AlphaScreen, 120 min; inhibition, % at 12.5 µM; 310,000 tested, 0.54% active; in the data active = inhibition above about 50%
rRNA inh HTS = selective bacterial rRNA inhibition in E. coli; E. coli WT GFP vs humanized-ribosome RFP mutants, fluorescence, 24 h; active compounds read low; DMSO median 0, no signal -100; GFP signal change (wild-type ribosome), % (no concentration beside the values); 350,000 tested, 1.6% active; AID 720706;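 active = significant combined selectivity score with lowered wild-type GFP, culture density cut under 30%, mutant RFP and density less affected; inactive = any of these conditions unmet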
AF4-AF9 inh = MLL-AF4/AF9 protein interaction inhibition. P42568. inhibition, % at 10 µM. 350,000 tested, 0.47% active. AlphaScreen, biotin-AF4 peptide binding to FLAG-AF9;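 active = every replicate reaching a set inhibition limit, whatever the replicate mean, cut at about 25% in these data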;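 also: 0% = plate neutral control median and 100% = total signal loss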
Target sequence (P42568 whole entry, looked up): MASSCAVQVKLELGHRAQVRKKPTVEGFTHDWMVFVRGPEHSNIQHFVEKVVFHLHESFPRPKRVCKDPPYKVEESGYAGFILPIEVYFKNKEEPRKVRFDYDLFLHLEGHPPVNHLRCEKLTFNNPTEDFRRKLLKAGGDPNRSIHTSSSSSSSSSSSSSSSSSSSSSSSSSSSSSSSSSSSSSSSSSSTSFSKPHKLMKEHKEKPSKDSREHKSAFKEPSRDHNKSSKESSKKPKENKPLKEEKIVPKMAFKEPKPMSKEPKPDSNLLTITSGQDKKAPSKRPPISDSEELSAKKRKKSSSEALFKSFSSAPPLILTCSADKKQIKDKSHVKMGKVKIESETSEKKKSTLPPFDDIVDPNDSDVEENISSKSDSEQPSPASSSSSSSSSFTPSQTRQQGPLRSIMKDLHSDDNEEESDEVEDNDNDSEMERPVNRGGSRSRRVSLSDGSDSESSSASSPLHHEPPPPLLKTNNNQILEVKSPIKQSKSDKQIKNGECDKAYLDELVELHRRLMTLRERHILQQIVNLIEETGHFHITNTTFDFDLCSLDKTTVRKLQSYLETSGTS
RAD52 inh = blocks human RAD52 DNA annealing; recombinant RAD52 DNA annealing, FRET fluorescence; inhibition, % at 18.7 µM; 360,000 tested, 0.46% active; P43351;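 active = every replicate showing at least 50% inhibition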
Casp6 inh = inhibitors of human caspase-6; P55212; 350,000 tested, 0.53% active; inhibition, % at 12.5 µM; purified caspase-6, Z-VEID-R110 cleavage fluorescence; AID 686996;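 active = mean inhibition across replicates at least about 35%, with every replicate also reaching that limit, limit read from the data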;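 also: 0% = median of neutral control wells and 100% = no fluorescence left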
Numbers without * were called inactive; . = not tested or not shown. A selection: hits, their analogues and other compounds. The true share with any hit is near 2.5%.

SMILES	NSD2 inh	rRNA inh HTS	AF4-AF9 inh	RAD52 inh	Casp6 inh
Nn1c(=S)[nH]c2sc3c(c2c1=O)CCCC3	-2.0	-20.5*	-3.5	-15.9	0.2
O=C(Nc1ccc(NC(=O)N2CCN(c3ccccc3O)CC2)cc1)N1CCN(c2ccccc2O)CC1	-0.5	-19.8*	2.2	-19.3	0.9
C[C@H](CO)N1C[C@H](C)[C@H](CN(C)C(=O)NC2CCCCC2)Oc2c(NC(=O)CCCCCC(=O)Nc3ccccc3N)cccc2C1=O	.	1.4	.	.	.
CC(=O)Oc1c(C(C)C)cc(N(C(C)=O)c2ccccc2)cc1C(C)C	7.9	-22.2*	-1.8	0.9	1.8
CCN1C(=O)[C@H]2[C@@H](c3ccc(C)cc3)N3C(=O)N(c4ccc(C)cc4)C(=O)[C@@]3(Cc3ccc(Cl)cc3)[C@H]2C1=O	.	-27.9*	2.4	-0.9	0.2
O=C(/C=C/c1ccc2c(c1)OCCCO2)c1ccccc1O	2.9	-33.1*	5.6	-21.1	0.3
Clc1ccc2c(N/N=C/c3ccccc3Br)ccnc2c1	-4.6	15.2	-0.6	2.2	-0.6
CC(C)(C)S(=O)N1Cc2cc(C(=O)NCc3ccc4c(c3)OCO4)nc(-c3cccc(C#CCC4CCCC4)c3)c2[C@@H]1CCO (some centres undefined)	.	.	4.3	-42.7	-3.9
COc1ccc2c3c(n(C)c2c1)[C@H](CO)N(CC1CCCCC1)CC31CCN(C(=O)CN(C)C)CC1	.	3.1	4.4	-45.4	.
COc1cccc(/C=C/C(=O)OCC(=O)N2c3ccccc3CC2C)c1 (centres undefined)	.	-18.2*	4.2	-17.9	1.7
N#C/C(=C/c1ccco1)C(N)=S	-14.4	11.8	-8.1	-55.3	45.7*
CN1C(=O)c2cc(NC(=O)Nc3ccc(Cl)cc3)ccc2OC[C@@H]2O[C@H](CC(=O)NCCN3CCCCC3)CC[C@@H]21	.	-5.9	7.2	53.7*	2.5
C/C=C/c1ccc(C2[C@@H]3CN(S(=O)(=O)c4ccc(C)cc4)C[C@H]2N3)cc1 (some centres undefined)	.	1.7	.	.	.
CC(=Nc1ccccc1)c1sc2ccccc2c1O	-15.5	-3.1	25.8*	-90.3	6.6
O=C(c1ccc(Oc2cc(Cl)cc(Cl)c2)o1)N1CCCCC1	-3.1	-48.7*	-1.0	-14.9	-1.2
Oc1ccc(Cc2ccccc2)c2cccnc12	-4.1	-57.8	56.8*	-26.0	-2.8
COc1ccc(CCNC(=O)COC(=O)c2ccc(OC)cc2OC)cc1	-2.3	-7.7	0.0	-11.0	-3.2
O=C(COC(=O)c1cccs1)NC1CC1	-1.0	.	.	.	.
O=[N+]([O-])c1cccc(-c2ccc(C(=S)N3CCOCC3)o2)c1	13.1	-3.4	6.3	-0.4	5.3
CS(=O)(=O)Nc1ccc2c(c1)[C@H]1C[C@H](CC(=O)NCc3ccccc3)O[C@@H](CO)[C@H]1O2	.	3.4	-0.5	-20.4	1.7
C[C@@H]1CN([C@H](C)CO)C(=O)c2cccc(NC(=O)c3ccc(-c4nccs4)cc3)c2O[C@H]1CN(C)C(=O)Nc1ccc(C(F)(F)F)cc1	.	-4.9	0.4	5.6	-1.4
CCOC(=O)c1cccc(OC(=O)CCNC(=O)c2ccc(Cl)cc2)c1	-4.2	-28.5*	0.4	-0.1	-3.3
CCC(=O)N1CCCCN2[C@H](CO)[C@@H](c3ccc(C#Cc4ccccc4F)cc3)[C@@H]2C1	.	-51.3	-17.8	3.1	-3.3
Cn1c(SCC#N)nc2ccccc2c1=O	-1.4	3.4	0.0	-10.8	-0.5
Cc1ccc(S(=O)(=O)Nc2cc(C)c(O)c(Sc3n[nH]c(C)n3)c2)cc1	10.8	-42.8*	2.7	0.3	-2.1
SMILES	NSD2 inh	rRNA inh HTS	AF4-AF9 inh	RAD52 inh	Casp6 inh
COc1ccc(NC(=O)Nc2ccc3c(c2)[C@@H]2C[C@@H](CC(=O)N4CCc5ccccc5C4)O[C@H](CO)[C@@H]2O3)cc1	.	-6.9	1.5	-9.4	3.3
COc1ccc(NC(=O)N2CCCCN3[C@@H](CO)[C@H](c4ccc(-c5ccccc5F)cc4)[C@@H]3C2)cc1	.	-55.5	-2.3	60.0*	1.9
COc1cccc(NC(=O)C(=O)N/N=C/c2cc(C)n(-c3ccc(Cl)c(Cl)c3)c2C)c1	0.0	-17.9*	5.5	-18.6	-2.8
O=C(OCc1ccccn1)c1ccc(COc2ccc3ccccc3c2)o1	.	-26.0*	-1.4	-34.2	2.2
CCCC(=O)Nc1ccc(Cl)c(NC(=O)c2ccco2)c1	23.2	.	.	.	.
Brc1ccccc1C1Cc2nnccc2CN1 (centres undefined)	.	-36.3*	.	0.3	0.3
CC(=O)c1ccc(OC(=O)CCNC(=O)c2ccccc2)cc1	0.5	3.3	1.6	-9.3	-1.2
COC(=O)C[C@@H]1C[C@@H]2c3cc(NS(=O)(=O)c4ccc(OC)cc4)ccc3O[C@@H]2[C@@H](CO)O1	.	-0.9	.	.	.
CCN(c1ccccc1)c1cc2ccccc2c(=O)[nH]1	41.2	4.2	2.3	-5.6	64.6*
O=c1cc(-c2ccc(O)cc2)oc2c(O)c(O)c(O)c(O)c12	.	7.0	-3.4	10.5	63.4*
COc1ccc(-c2cc(C(=O)NN)[nH]n2)cc1OC	-3.4	-21.5*	-0.5	12.2	-0.1
CN1CCN(c2ccc(CNC(=O)C3Cc4c(-c5ccc6c(c5)OCO6)ccnc4O3)cc2)CC1 (centres undefined)	13.4	1.9	7.9	24.7	79.6*
C[C@H](CO)N1C[C@H](C)[C@H](CN(C)C)Oc2cc(C3=CCCCC3)ccc2S1(=O)=O	.	2.2	.	.	.
Nc1nnc(SCC(=O)Nc2ccc(Cl)c(C(=O)O)c2)s1	0.7	12.2	-0.8	8.2	2.1
O=C(Nc1nc2ccccc2s1)Nc1ccc(F)cc1F	-1.8	20.0	-3.4	-5.2	0.4
S=c1[nH]c2ccc(Cl)cc2[nH]1	1.0	.	.	.	.
COc1ccc2c3c([nH]c2c1)[C@H](CO)N(C(=O)C1CCOCC1)CC31CN(Cc2cccc(F)c2)C1	.	-1.7	1.4	4.0	-0.6
CCOc1ccccc1N(C(=O)Nc1ccc(Cl)cc1)C1=NCCS1	-4.6	-21.2*	-1.0	-14.5	0.4
C[C@H](CO)N1C[C@H](C)[C@H](CN(C)Cc2ccc(-c3ccccc3)cc2)Oc2cc(C#CC(C)(C)O)ccc2S1(=O)=O	.	-3.8	-0.2	37.0	-3.4
CCC(=O)N[C@H]1CC[C@@H](CCn2cc(CN(C)C)nn2)O[C@H]1CO	.	1.9	-3.8	-4.6	-2.0
CCc1nnc(NC(=O)CSc2sc3c(O)cc(=O)[nH]c3c2C#N)s1	.	6.8	-2.2	-64.1	64.5*
